{"source": "paper PMC5540273", "about": "(PLoS ONE, 2017)", "key": {"[1]": {"tested_on": "TAOK1", "conditions": "concentration: 1 μM, replicates: in singlicate; n = 1"}, "[2]": {"tested_on": "TAOK2", "conditions": "concentration: 1 μM, replicates: in singlicate; n = 1"}, "[3]": {"tested_on": "TAOK3", "conditions": "concentration: 1 μM, replicates: in singlicate; n = 1"}, "[4]": {"tested_on": "TBK1", "conditions": "concentration: 1 μM, replicates: in singlicate; n = 1"}, "[5]": {"tested_on": "TEC", "conditions": "concentration: 1 μM, replicates: in singlicate; n = 1"}, "[6]": {"tested_on": "TESK1", "conditions": "concentration: 1 μM, replicates: in singlicate; n = 1"}, "[7]": {"tested_on": "TGFBR1", "conditions": "n = 1"}, "[8]": {"tested_on": "TGFBR2", "conditions": "concentration: 1 μM, replicates: in singlicate; n = 1"}, "[9]": {"tested_on": "TIE1", "conditions": "concentration: 1 μM, replicates: in singlicate; n = 1"}, "[10]": {"tested_on": "T1, TIE2", "T1 construct": "gene TEK", "conditions": "concentration: 1 μM, replicates: in singlicate; n = 1"}, "[11]": {"conditions": "concentration: 1 μM, replicates: in singlicate"}}, "note": "Like-named read-outs stand apart in the source and are kept apart here.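 Note: KINOMEscan kinase panel screen.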"}
{"smiles": "Fc1ccc(-c2nc3n(c2-c2ccncc2)CCS3)cc1", "note": "[GI98581]", "values": [{"measurement": "%Inh", "setting": "[1]", "result": 0, "unit": "%"}, {"measurement": "%Inh", "setting": "[2]", "result": 0, "unit": "%"}, {"measurement": "%Inh", "setting": "[3]", "result": 0, "unit": "%"}, {"measurement": "%Inh", "setting": "[4]", "result": 5, "unit": "%"}, {"measurement": "%Inh", "setting": "[5]", "result": 1, "unit": "%"}, {"measurement": "%Inh", "setting": "[6]", "result": 23, "unit": "%"}, {"measurement": "%Inh", "setting": "[7]; [11]", "result": 26, "unit": "%"}, {"measurement": "%Inh", "setting": "[8]", "result": 8, "unit": "%"}, {"measurement": "%Inh", "setting": "[9]", "result": 19, "unit": "%"}, {"measurement": "%Inh", "setting": "[10]", "result": 0, "unit": "%"}]}
{"smiles": "CC(C)c1ccc(O)cc1Nc1ccnc2ccc(C(F)(F)F)cc12", "note": "[GW482059]", "values": [{"measurement": "%Inh", "setting": "[1]", "result": 0, "unit": "%"}, {"measurement": "%Inh", "setting": "[2]", "result": 0, "unit": "%"}, {"measurement": "%Inh", "setting": "[3]", "result": 4, "unit": "%"}, {"measurement": "%Inh", "setting": "[4]", "result": 0, "unit": "%"}, {"measurement": "%Inh", "setting": "[5]", "result": 0, "unit": "%"}, {"measurement": "%Inh", "setting": "[6]", "result": 0, "unit": "%"}, {"measurement": "%Inh", "setting": "[7]; [11]", "result": 0, "unit": "%"}, {"measurement": "%Inh", "setting": "[8]", "result": 15, "unit": "%"}, {"measurement": "%Inh", "setting": "[9]", "result": 13, "unit": "%"}, {"measurement": "%Inh", "setting": "[10]", "result": 0, "unit": "%"}]}
{"smiles": "Cc1ccccc1-c1cc(-c2c[nH]nc2-c2ccccn2)ccn1", "note": "[GW680061]", "values": [{"measurement": "%Inh", "setting": "[1]", "result": 0, "unit": "%"}, {"measurement": "%Inh", "setting": "[2]", "result": 0, "unit": "%"}, {"measurement": "%Inh", "setting": "[3]", "result": 0, "unit": "%"}, {"measurement": "%Inh", "setting": "[4]", "result": 0, "unit": "%"}, {"measurement": "%Inh", "setting": "[5]", "result": 15, "unit": "%"}, {"measurement": "%Inh", "setting": "[6]", "result": 24, "unit": "%"}, {"measurement": "%Inh", "setting": "[7]; 1 µM", "result": 5, "unit": "%"}, {"measurement": "%Inh", "setting": "[8]", "result": 0, "unit": "%"}, {"measurement": "%Inh", "setting": "[9]", "result": 6, "unit": "%"}, {"measurement": "%Inh", "setting": "[10]", "result": 0, "unit": "%"}]}
{"smiles": "Cc1ccccc1Cn1ccn2c(=O)cc(N3CCOCC3)nc12", "note": "[GSK2269905]", "values": [{"measurement": "%Inh", "setting": "[1]", "result": 0, "unit": "%"}, {"measurement": "%Inh", "setting": "[2]", "result": 0, "unit": "%"}, {"measurement": "%Inh", "setting": "[3]", "result": 0, "unit": "%"}, {"measurement": "%Inh", "setting": "[4]", "result": 0, "unit": "%"}, {"measurement": "%Inh", "setting": "[5]", "result": 16, "unit": "%"}, {"measurement": "%Inh", "setting": "[6]", "result": 15, "unit": "%"}, {"measurement": "%Inh", "setting": "[7]; [11]", "result": 0, "unit": "%"}, {"measurement": "%Inh", "setting": "[8]", "result": 0, "unit": "%"}, {"measurement": "%Inh", "setting": "[9]", "result": 0, "unit": "%"}, {"measurement": "%Inh", "setting": "[10]", "result": 0, "unit": "%"}]}
{"smiles": "CCc1ccc(-c2ccc3c(c2)-c2n[nH]cc2S(=O)(=O)N3C)cc1", "values": [{"measurement": "%Inh", "setting": "[1]", "result": 0, "unit": "%"}, {"measurement": "%Inh", "setting": "[2]", "result": 27, "unit": "%"}, {"measurement": "%Inh", "setting": "[3]", "result": 0, "unit": "%"}, {"measurement": "%Inh", "setting": "[4]", "result": 0, "unit": "%"}, {"measurement": "%Inh", "setting": "[5]", "result": 0, "unit": "%"}, {"measurement": "%Inh", "setting": "[6]", "result": 15, "unit": "%"}, {"measurement": "%Inh", "setting": "[7]; [11]", "result": 0, "unit": "%"}, {"measurement": "%Inh", "setting": "[8]", "result": 0, "unit": "%"}, {"measurement": "%Inh", "setting": "[9]", "result": 0, "unit": "%"}, {"measurement": "%Inh", "setting": "[10]", "result": 20, "unit": "%"}]}
